Compound activity as filed in PubChem.
PfHsp40 yeast = rescue of yeast from PfHsp40 toxicity, primary screen, S. cerevisiae, ATP luminescence | S. cerevisiae expressing PfHsp40, growth rescue | growth rescue, % at 12.5 µM | 0.68% of 340,000 active; in the data active means growth rescue above about 28%, passing the limit was not always enough;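 further: yeast W303a lacking pdr1 and pdr3 grown in galactose medium; growth measured after three days at 30 °C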
PrPC surface inh = inhibitors of human cell surface prion protein PrPC, primary screen, cell-based, TR-FRET. Major prion protein (Homo sapiens), P04156. TR-FRET read-out. inhibition, % at 13.8 µM. 0.43% of 370,000 active; in the data active means inhibition above about 24%; further: 0% = median of the test wells and 100% = reference compound wells
BJeLR viability = MLPCN primary cell-based screen for lethality selective to Ras in HRASV12 cells. inhibition, % (test concentration not listed). BJeLR (HRASV12) viability, CellTiter-Glo ATP luminescence, 48 h. 0.17% of 300,000 active; in the data active means inhibition above about 50%
PrP 5UTR inh = inhibition of PrP 5' UTR reporter expression; cell-based PrP 5' UTR mRNA reporter, plate reader; inhibition, % (no concentration beside the values); 0.35% of 340,000 active; AID 488862, 2010; in the data active means inhibition above about 52%; further: 0 = median of the neutral control wells
SSB-PriA inh = inhibitors of Klebsiella pneumoniae PriA binding to SSB C-terminal tail, primary screen, biochemical, AlphaScreen. PriA–SSB C-terminal tail interaction (Klebsiella pneumoniae). 0.6% of 430,000 active. AlphaScreen SSBct-PriA binding, biotinylated peptide. inhibition, % at 33 µM; in the data active means inhibition mostly above about 37%, no sharp cut-off; inactive means mostly below about 20%;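 further: plate controls were negative control peptide for no effect and reference peptide for full effect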
Yp Topo-I inh = Yersinia pestis topoisomerase I inhibitors, primary screen, biochemical, cleavage product accumulation, plate reader, single point; Y. pestis Topo-I cleavage product accumulation; activity, % at 10 µM; 0.064% of 360,000 active; AID 504884, 2011; in the data active means activity above about 50%, passing the limit was not always enough
An asterisk follows results filed as active; ? = inconclusive; . = no result given. An excerpt weighted towards active compounds, which were near 1.7% of everything screened.

SMILES	PfHsp40 yeast	PrPC surface inh	BJeLR viability	PrP 5UTR inh	SSB-PriA inh	Yp Topo-I inh
COc1ccc(CNC(=O)C2CCN(S(=O)(=O)c3c(C)n[nH]c3C)CC2)cc1	-1.2	0.8	-3.0	-18.4	-5.7	-4.7
Cc1ccc(-c2ccc(=O)n(CCCC(=O)Nc3ccccc3F)n2)cc1	.	.	.	.	-2.0	.
O=C(Nc1nnc(Cc2cccs2)o1)c1ccc(S(=O)(=O)N2CCOCC2)cc1	.	.	.	.	79.0*	.
O=C(NC(C1CC1)C1CC1)C1CCC(=O)N(CCCN2CCCC2=O)C1 (stereo not drawn)	36.0*	-2.0	1.9	-12.8	-14.8	-0.6
Oc1ccccc1-c1cc(-c2ccccc2)no1	0.0	-1.3	-2.7	-152.3	1.4	-0.7
O=C(Nc1ccc(Cl)cc1)NC1CCCCC1Cc1ccco1 (stereo not drawn)	226.5*	12.7	-12.4	-28.4	-19.1	-0.9
O=[N+]([O-])c1cc2cccnc2c2ncccc12	.	-6.7	-16.3	.	48.4*	-1.4
O=C(c1ccc2c3n(nc2c1)-c1ccccc1CO3)N1CCOCC1	-3.6	.	56.6*	-71.7	9.4	3.6
Nc1ccc(CC(N)c2csc(Nc3ncccn3)n2)cc1 (stereo not drawn)	.	20.9	.	.	.	-4.8
CC1CCN(S(=O)(=O)c2ccc(C(=O)Nc3nnc(C4CC4)o3)cc2)CC1	58.0*	2.5	-1.3	-8.0	-4.2	-2.9
[O-]C(=C(C(=S)Nc1cccc2ccccc12)[n+]1ccccc1)c1ccc2c(c1)OCCO2	35.1*	.	.	-11.5	.	-9.5
CCC(CO)Nc1nc(Nc2cc(C)ccc2C)c2nccnc2n1 (stereo not drawn)	.	.	.	.	-31.0	.
CCOc1ccc(-c2noc(Cn3nc(-c4ccccc4F)ccc3=O)n2)cc1	.	.	.	.	-6.0	.
C=CCN1C(=O)C(C)(C)COc2ccc(NS(=O)(=O)Cc3cccc(C)c3)cc21	.	.	.	.	-1.0	.
CCS(=O)(=O)c1ccc(CC(=O)N2CC(=O)Nc3ccccc32)cc1	.	.	.	.	-9.0	.
Cc1ccccc1C(=O)NCCOc1ccc2c(c1)OCO2	.	.	.	.	10.0	.
C=C(C)Cc1c(C)c(C#N)c2[nH]c3ccccc3n2c1=O	131.2*	-0.3	1.6	-15.0	-4.8	13.8
Cc1ccc(N2CC(NC(=O)NCCCn3ccnc3)CC2=O)cc1C (stereo not drawn)	.	.	.	.	51.0*	.
CC(=O)Nc1ccc(NC(=O)C(=O)NCC(c2ccco2)N2CCc3ccccc32)cc1 (stereo not drawn)	-0.6	6.0	4.9	-13.4	-0.7	-3.8
Cc1ccc(C(=O)O)cc1N1C(=O)c2cccc3c([N+](=O)[O-])ccc(c23)C1=O	3.6	-13.4	-0.6	-2.9	-10.7	-1.6
COc1cnc(-c2ccccn2)nc1Sc1c(Cl)cccc1Cl	-0.8	7.3	-13.2	-6.0	-5.6	9.2
COc1cnc(-c2ccccn2)nc1Oc1c(C)cccc1C	0.8	-0.7	-2.7	1.0	48.7*	-4.7
CC(=O)Nc1cccc(NC(=O)CSc2ccc(NC(=O)c3ccccc3)nn2)c1	.	.	.	.	-13.0	.
O=C(Nc1nc(-c2ccccn2)cs1)c1cccc(F)c1	.	.	.	.	119.5*	.
Cc1cccc(OCCOC(=O)C2CCN(S(=O)(=O)c3ccc(C)c(C)c3)CC2)c1	0.5	4.3	1.9	-11.4	46.7*	?
SMILES	PfHsp40 yeast	PrPC surface inh	BJeLR viability	PrP 5UTR inh	SSB-PriA inh	Yp Topo-I inh
Cn1c(-c2c(N)n(C3CCCC3)c3nc4ccccc4nc23)nc2ccccc21	489.5*	2.4	-5.9	-24.9	-72.8	-15.9
COc1ccc(NC(=O)C(c2cc3c(cc2[N+](=O)[O-])OCO3)N(C)Cc2ccccc2)cc1 (stereo not drawn)	1.8	5.5	11.2	-7.3	46.7*	15.2
O=[N+]([O-])c1ccc(N=Nc2ncc[nH]2)cc1	84.5*	3.7	74.2*	2.7	-6.3	-3.2
COc1ccccc1NS(=O)(=O)c1ccc(NN=Cc2ccccc2OCC(=O)O)c([N+](=O)[O-])c1	.	.	.	.	42.5*	.
Cc1ccc(S(=O)(=O)Nc2c(S(=O)(=O)c3ccccc3)c3nc4ccccc4nc3n2CCc2ccccc2)cc1	.	.	.	.	44.8	.
CN(C)S(=O)(=O)c1cccc(NC(=S)NNC(=O)c2cc3ccccc3cc2O)c1	219.5*	-2.9	.	-13.0	7.2	-1.1
CC(C)(C)C1CCc2c(sc3nc(-c4ccccc4)c(-c4ccccc4)n23)C1 (stereo not drawn)	.	.	.	.	12.0	.
O=C(CSCc1ccccc1)NCCn1ccnc1-c1ccccn1	.	.	.	.	18.9	.
Cc1cc(C)c2nc(NNC(=O)c3ccc(S(=O)(=O)N4CCc5ccccc5C4)cc3)sc2c1	-0.3	21.4	17.0	16.9	-2.8	-9.0
Cc1ccc(-c2ccc(N3CCN(S(=O)(=O)c4ccc(F)cc4F)CC3)nn2)cc1C	.	.	.	.	11.0	.
COc1cc2[nH]c(=S)nc(NC3CCCCCC3)c2cc1OC	-1.1	24.7*	.	-2.7	10.3	-13.5
